# Screening data: PubChem BioAssay, several laboratories
# A1 inh: inhibitors of the anti-apoptotic protein A1, read as caspase activation. 330,000 tested, 0.066% active. AID 2462. MEF A1-2A-BIM cells, Caspase-Glo 3/7 luminescence, 3 h; percent of clofoctol response, vehicle zero. caspase activation, % (test concentration not listed);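 active = over half of replicate activation scores above 10%, or exactly half above 10 with the replicate mean above 10; inconclusive = replicate mean below 10 yet half the replicates above 10; inactive = over half of replicates below 10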
# VLA-4 inh: inhibition in a human VLA-4 binding assay; P13612; VLA-4 expressing cells, ligand binding flow cytometry; inhibition, % (about 7 µM as worked out from the volumes in the protocol); 330,000 tested, 0.2% active; in the data active = inhibition above about 50%
# ALR H2O2 inh: human ALR oxidase inhibition via reduced H2O2; P55789; purified ALR, DTT oxidation, H2O2 HRP-luminol luminescence; 290,000 tested, 3.8% active; inhibition, % (no concentration beside the values);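 active = mean replicate inhibition above about 79%, with every replicate also reaching it, limit read from the data; inconclusive = only one of the two criteria met; inactive = mean below limit and not every replicate reaching it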
# Efflux pump mplx: antifungal efflux pump inhibition, Nile Red retention; S. cerevisiae Candida pump triplex; inhibition, % at 10 µM; 330,000 tested, 0.44% active; AID 485275;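 active = plate passing quality check with inhibition over a set limit, or well fluorescence over plate mean plus 4 SD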;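 also: Nile Red retained in pooled yeast measured as flow cytometry median fluorescence; higher means more Nile Red kept so more efflux inhibition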
# AHR activator: activates the human aryl hydrocarbon receptor | AHR-responsive luciferase reporter cells, luminescence | activation, % at 5 µM | P35869 | 320,000 tested, 2.5% active; in the data active = activation above about 47%
# Target sequence (P35869 whole entry, looked up): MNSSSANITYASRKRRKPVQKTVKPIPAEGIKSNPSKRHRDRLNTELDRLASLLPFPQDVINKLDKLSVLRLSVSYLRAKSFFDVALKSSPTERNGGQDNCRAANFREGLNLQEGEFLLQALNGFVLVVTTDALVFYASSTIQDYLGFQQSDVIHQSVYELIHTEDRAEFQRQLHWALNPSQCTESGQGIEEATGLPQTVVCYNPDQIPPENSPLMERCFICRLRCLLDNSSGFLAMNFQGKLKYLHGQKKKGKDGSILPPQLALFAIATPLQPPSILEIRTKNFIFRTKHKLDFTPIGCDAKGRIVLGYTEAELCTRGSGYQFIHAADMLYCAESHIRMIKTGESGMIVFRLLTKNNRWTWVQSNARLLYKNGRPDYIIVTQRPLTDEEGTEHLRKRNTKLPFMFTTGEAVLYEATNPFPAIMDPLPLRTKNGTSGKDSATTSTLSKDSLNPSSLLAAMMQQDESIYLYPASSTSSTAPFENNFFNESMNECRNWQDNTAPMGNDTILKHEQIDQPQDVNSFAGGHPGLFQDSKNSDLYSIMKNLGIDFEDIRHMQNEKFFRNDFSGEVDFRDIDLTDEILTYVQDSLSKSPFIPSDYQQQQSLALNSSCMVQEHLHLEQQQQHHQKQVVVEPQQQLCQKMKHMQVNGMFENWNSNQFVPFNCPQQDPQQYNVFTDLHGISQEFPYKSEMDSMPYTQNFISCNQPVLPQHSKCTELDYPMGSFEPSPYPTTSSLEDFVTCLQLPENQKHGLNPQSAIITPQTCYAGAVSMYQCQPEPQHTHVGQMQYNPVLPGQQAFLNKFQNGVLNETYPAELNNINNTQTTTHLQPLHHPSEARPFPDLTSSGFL
# SUMO Mot1 rescue: inhibitors of SUMOylation pathway: yeast Mot1-301 growth rescue; S. cerevisiae Mot1-301 growth rescue, ATP luminescence, 38.5C; percent above DMSO median, 100 means doubled; 320,000 tested, 1% active; growth rescue, % at 18.8 µM; AID 2716;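 active = every valid replicate shows activation above 250% relative to neutral control wells; inactive = the rest, any valid replicate at or below 250%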
# Hits are given with their value; 0 = inactive; ? = inconclusive; - = no result shown. An excerpt weighted towards active compounds, which were near 7.2% of everything screened.
SMILES,A1 inh,VLA-4 inh,ALR H2O2 inh,Efflux pump mplx,AHR activator,SUMO Mot1 rescue
CCOc1ccccc1NC(=O)CSc1nnc(-c2ccccc2Cl)n1Cc1ccco1,0,0,0,0,0,0
NNC(=O)c1csc(-c2ccc(C(F)(F)F)cc2Cl)n1,0,0,93,0,0,0
C[C@]12CC[C@@H]3c4ccc(OC(=O)c5ccccc5)cc4CC[C@H]3[C@@H]1CC[C@@H]2O,0,0,0,0,0,0
COC(=O)C1CCN(C(=O)Cc2c(OC)ccc3cc(Br)ccc23)CC1,0,0,0,0,0,0
COc1ccccc1NS(=O)(=O)c1cc(NC(=O)c2cc(=O)[nH]c3ccccc23)ccc1N1CCOCC1,0,0,-,0,0,0
CC1=NOC(=O)/C1=C\c1ccc(-c2ccc(Br)cc2C(=O)O)o1,0,0,88.5,0,0,0
COc1ccc(N2CCN(C(=O)CCc3nnc4ccc(N5CCC(C)CC5)nn34)CC2)cc1,0,0,90.4,0,0,0
COc1ccc(N(CC(=O)Nc2ccc(C)c(C)c2)S(=O)(=O)c2c(C)noc2C)cc1,0,0,0,0,0,0
CCn1c(N)c(C(=O)NC)sc1=S,0,0,99,0,0,0
Cc1ccc(NC(=O)c2cc(-c3ccc(C)o3)nc3ccccc23)cc1,0,0,0,0,56.5,0
Cc1cccc(-c2nnc(SCC(=O)Nc3cccc(C(=O)N4CCOCC4)c3)n2C)c1,0,0,0,0,0,0
CC1CCN(C(=O)c2[nH]cnc2C(=O)N[C@@H](C)C(=O)OCc2ccccc2)CC1,0,0,0,0,0,0
COCC(C)NC(=O)c1cc(-c2ccc(O)cc2)on1 (stereo not given),0,0,99.2,0,0,0
S=C1NC(c2ccccc2)=NCN1c1ccc(Cl)cc1,0,0,0,0,0,0
COC(CN(C(=O)CCl)C(C(=O)NC1CCCCC1)c1ccc(Cl)cc1)OC (stereo not given),0,0,0,0,0,0
O=C(Nc1ncnc2sc3c(c12)CCCC3)c1ccncc1,0,0,0,0,0,0
Nc1ccc2nc(-c3ccccc3)sc2c1,0,0,0,0,0,0
COc1ccc(-n2sc3c(c2=S)-c2cc(OC)ccc2NC3(C)C)cc1,0,0,0,0,66,0
COc1cc(C(=O)O)cc(NC(=O)c2cccs2)c1OC,0,0,-,0,0,0
O=C(Nc1cccc2cccnc12)c1cccc2ccccc12,0,0,0,0,0,0
Cn1cccc1CNC(=O)Nc1ccc(Cl)cc1,0,0,0,0,75,0
Cc1ccc(C(=O)N/C(=C\c2cccs2)C(=O)NCC2CCCO2)cc1C (stereo not given),0,0,0,0,0,0
COc1ccc(CCN(C)C(=O)c2cc(-c3ccc(C)cc3)nc3ccccc23)cc1OC,0,0,0,0,0,0
Cc1ccccc1/C=N/Nc1nc2ccccc2[nH]1,0,0,0,0,65,0
O=C1COc2ccc(-c3csc(NCC4CCCO4)n3)cc2N1 (stereo not given),0,0,87,0,77,0
SMILES,A1 inh,VLA-4 inh,ALR H2O2 inh,Efflux pump mplx,AHR activator,SUMO Mot1 rescue
NC(=O)c1cc(Br)cc2c3c([nH]c12)CCCC3,0,0,0,0,64,0
COc1cc(OC)cc(C(=O)N2CCCC(Nc3ccc(F)cc3)C2)c1 (stereo not given),0,0,99,0,0,0
O=C(Nc1cc2c(oc1=O)CCCC2=O)c1ccccc1,0,0,0,0,62,0
O=C(CCn1c(=O)oc2ccccc21)n1c(=O)oc2ccccc21,0,0,96,0,0,0
Fc1cccc(NC(=S)N2CCN(c3ccccn3)CC2)c1,0,0,0,0,0,0
Cc1cc(C(=O)Cn2cncn2)c(C)n1CCc1ccc(F)cc1,0,0,0,0,60,0
Cc1cccc(OCCCC(=O)N2CCCCCC2)c1C,0,0,0,0,-,0
[O-][n+]1c2c(c3c4non(O)c4ccc31)CCCC2,0,0,94,0,0,0
COc1ccc(NC(=S)Nc2ncccc2C)c(OC)c1,0,0,99,0,0,0
CSc1ccc(/C=N/NC(=O)CN2CCN(Cc3ccc(C)cc3)CC2)cc1,0,0,-,0,0,0
Nc1nc2ccc(-c3nc4ccccc4o3)cc2s1,0,0,97,0,0,0
Cc1nc(N2CCN(c3ccc(Cl)cc3)CC2)[nH]c(=O)c1C,0,0,-,0,0,0
O=C(Nc1ccccn1)NC1CCCCC1,0,0,0,0,0,0
O=C1NC(=O)/C(=C/c2ccccc2OCc2ccccc2)S1,0,0,-,0,0,0
COc1cc2cc(C(=O)O)[nH]c2c(OC)c1OC,0,0,0,0,0,0
COn1c(SCC(=O)N(C)C)nc2ccccc2c1=O,0,-,0,0,0,0
C=CCn1c(C)cc(C(=O)COC(=O)c2ccc(N)c([N+](=O)[O-])c2)c1C,0,0,0,0,0,771.2
O=C(CCN1C(=O)[C@@H]2Cc3ccccc3CN2C1=O)NCc1ccc(Cl)cc1,0,0,0,0,0,0
COc1ccc(CCC(C)Nc2ccc(F)cc2)cc1 (stereo not given),0,0,97.8,0,0,0
COc1ccc(Cl)cc1Nc1nc(-c2sc(NC(=O)C(C)(C)C)nc2C)cs1,0,0,0,0,0,0
Nc1cccc2c1C(=O)N(CCOc1ccccc1F)C2=O,0,0,0,0,76.6,0
Cn1nc(-c2ccccc2)c(C(=O)Nc2ccc(Cl)cc2)c1Cl,0,0,0,0,0,0
CC(C)c1ccc(NC2CCCN(C(=O)CCCn3cncn3)C2)cc1 (stereo not given),0,0,96,0,0,0
O=C(CSc1ccc2ccccc2n1)c1ccccc1,0,0,-,0,68.0,0
CC(NC(=O)CCSc1nc(-c2ccc3c(c2)OCO3)cc(C(F)(F)F)n1)c1ccccc1 (stereo not given),0,0,0,0,0,0
SMILES,A1 inh,VLA-4 inh,ALR H2O2 inh,Efflux pump mplx,AHR activator,SUMO Mot1 rescue
c1ccc(Cn2nnc3c(Nc4ccc5c(c4)OCO5)nc(C4CC4)nc32)cc1,0,0,-,0,69.6,0
Cn1ncc(Cl)c1C(=O)Nc1ccncc1,0,0,0,0,0,0
Cn1c(Cl)c(C(=O)Nc2ccc(Cl)cc2)c2ccccc21,0,0,0,0,57.2,0
CNS(=O)(=O)c1ccc2nc(NC(=O)/C=C/c3ccco3)sc2c1,0,0,0,0,0,0
Cc1ccc(CSc2nc3sc(C)c(C)c3c(=O)n2Cc2ccco2)cc1,0,0,97,0,0,-
Cn1c(SCC(=O)NCc2ccccc2)ncc(C(=O)Nc2ccccc2)c1=O,0,0,0,0,0,0
O=c1ccc2ccc(Oc3ccc(Cl)cc3[N+](=O)[O-])cc2o1,0,0,-,0,0,0
O=C(c1cnn2c(C(F)(F)F)cc(-c3ccccc3)nc12)N1CCCCC1c1cccnc1 (stereo not given),0,0,0,0,50,0
Cc1ccc(Nc2nc(N)nc(CSc3ncccn3)n2)cc1,0,0,0,0,68,0
